In PubChem BioAssay (EPA / NIEHS):
Calls of active or inactive are those of the source. How the source made its calls: active means hit-call score of the fitted dose curve at least 0.9, where 1 is the maximum; inactive means score below 0.9.

Test: APR_HepG2_NuclearSize_72hr: Apredica 72-hour HepG2 Assay for Nuclear Size (AID 2282925)
Details: high-content imaging, actives raise or lower the signal
Procedure: APR_HepG2_72hr is a cell-based, multiplexed-readout assay that uses HepG2, a human liver cell line, with measurements taken at 72 hours after chemical dosing in a 384-well plate.APR_HepG2_NuclearSize_72hr is one of 10 assay component(s) measured or calculated from the APR_HepG2_72hr assay. It is designed to make measurements of cell phenotype, a form of morphology reporter, as detected with fluorescence intensity signals by HCS Fluorescent Imaging technology.Data from the assay component APR_HepG2_NuclearSize_72hr was analyzed into 1 assay endpoint. This assay endpoint, APR_HepG2_NuclearSize_72hr, was analyzed with bidirectional fitting relative to DMSO as the negative control and baseline of activity. Using a type of morphology reporter, measures of all nuclear dna for gain or loss-of-signal activity can be used to understand the signaling at the nuclear-level. Furthermore, this assay endpoint can be referred to as a primary readout, because this assay has produced multiple assay endpoints where this one serves a signaling function. To generalize the intended target to other relatable targets, this assay endpoint is annotated to the cell morphology intended target family, where the subfamily is organelle conformation.
Cells were treated with dimethyl sulfoxide (DMSO) as a solvent control at a final concentration of 0.5% v/v or with compounds in DMSO with a resulting final DMSO concentration of 0.5% v/v. Compound treatment was done at concentrations of 0.39, 0.78, 1.56, 3.12, 6.24, 12.5, 25, 50, 100, and 200 uM in duplicate on each plate. Cells were treated with compounds for 1, 24, or 72 hr. Carbonyl […] m-chloro-phenylhydrazone (CCCP) and taxol were used as positive controls for mitochondrial function and cytoskeletal stability, respectively; DMSO served as the negative control for this experiment. Cells were fixed by the direct addition of 50 uL formaldehyde in Hank's Balanced Salt Solution (HBSS) to a final concentration of 3.7%. After incubation in the fixation medium for 30 min at room temperature (293-298 K), cells were rinsed twice with HBSS and treated with cell permeabilization buffer (16 uL of 0.5% Triton X-100) for 10 min at room temperature (293-298 K) before labeling. For mitochondrial membrane potential and mitochondrial measurements, pre-fixed cells were incubated with 50 uL of MitoTracker Red CMXRos (Invitrogen) at a concentration of 250 nM for 30 min before fixation. In the remaining cases, post-fixed cells were labeled by incubation with a multiplexed mixture of primary antibodies in HBSS for 60 min at room temperature (293-298 K) to detect immunoreactivity of c-Jun (1:500), phospho-histone H3 (1:100), phospho-histone H2A.x (1:200), p53 (1:400), alpha-tubulin (1:200) and Hoechst 33342 (2 ug/mL). Cells were labeled for multiplexed imaging on two separate plates: a) Hoechst 33342, MitoTracker Red, phospho-histone H3, and alpha-tubulin, and b) Hoechst 33342, phospho-histone H2A.x, and c-Jun. A final rinse with HBSS (50 uL) was performed before analysis. The primary and secondary antibodies for the proteins were phospho-histone H3 (rabbit anti-phospho-histone H3 and FITC-donkey anti-rabbit IgG), phospho-histone H2A.x (mouse anti-phospho-histone H2A.x and FITC-donkey anti-mouse IgG), c-Jun (rabbit anti-phospho-c-Jun and Cy3-donkey anti-rabbit IgG), p53 (sheep anti-p53 and Cy5-donkey anti-sheep IgG), alpha-tubulin (mouse anti-alpha-tubulin and Cy5-donkey anti-mouse IgG). These antibodies are available as the CellCiphr HepG2 assay kit (Millipore).Digital images of each well were captured using a Cellomics ArrayScan VTI (Thermo Scientific Cellomics) (0.8 NA objective, 0.63x optical coupler, and XF-93 filter set) at 20x magnification. The images were acquired using the autofocus feature of the ArrayScan instrument, which entails the following steps. First, the camera focuses on channel 1 (Hoechst 33342), where nuclei are identified. Second, a Z offset of 1 um is used for capturing mitochondria (MitoTracker Red). […]

Which outcome does the source give for CC(C)(c1ccccc1)c1ccc(O)c(C(C)(C)c2ccccc2)c1 here?
Its outcome is “inactive”.

For NC(=O)O, which AC50 is on record?
The AC50 was 23.5 µM (active).

Which outcome does the source give for CC(C)(OO)c1ccccc1 here?
Its outcome is “inactive”.

With O=C(O)C(F)(F)C(F)(F)C(F)(F)C(F)(F)C(F)(F)C(F)(F)F as the molecule, how does the AC50 read?
Its AC50 is 6.95 µM (active).

For CC(C)(C)CC(C)(C)c1ccc(O)cc1, which outcome is on record?
Its outcome is “inactive”.

With ClCC(Cl)CCl as the molecule, how does the outcome read?
The outcome was “inactive”.

With O=C(O)C(Cl)(Cl)Cl as the molecule, how does the outcome read?
The outcome was “inactive”.

Which outcome does the source give for C[C@]12CCC(=O)C[C@@H]1CC[C@@H]1[C@@H]2CC[C@]2(C)[C@@H](O)CC[C@@H]12 here?
The outcome was “inactive”.

For CC12CC1(C)C(=O)N(c1cc(Cl)cc(Cl)c1)C2=O (stereo not drawn), which outcome is on record?
The outcome was “inactive”.

For C=C(C)C(=O)[O][Sn]([CH2]CCC)([CH2]CCC)[CH2]CCC, which AC50 is on record?
The AC50 was 0.0558 µM (active).

With CC(=O)[O][Hg][c]1ccccc1 as the molecule, how does the outcome read?
The outcome was “inactive”.

Which outcome does the source give for O=C(O)C(F)(F)C(F)(F)C(F)(F)C(F)(F)C(F)(F)C(F)(F)C(F)(F)C(F)(F)C(F)(F)C(F)(F)F here?
Its outcome is “inactive”.

With Cc1ccccc1N as the molecule, how does the outcome read?
The outcome was “inactive”.

Which outcome does the source give for COc1cc(-c2ccc(N)c(OC)c2)ccc1N here?
Its outcome is “inactive”.

With CN(C)N=O as the molecule, how does the outcome read?
The outcome was “inactive”.

For Oc1cccc2cccnc12, which outcome is on record?
The outcome was “inactive”.

For CC(C)(C)c1cc(O)ccc1O, which AC50 is on record?
The AC50 was 110 µM (active).

For CCN1CCC2(CC1)COc1cc3c(cc12)N(C(=O)c1ccc(-c2ccc(-c4nnc(C)o4)cc2C)cc1)CC3, which outcome is on record?
The outcome was “inactive”.

With O=C(Nc1ccc2[nH]ccc2c1)c1cc2cc(F)ccc2n1Cc1cccc(F)c1 as the molecule, how does the outcome read?
Its outcome is “inactive”.

For CCC(C)(C)c1ccc(O)c(C(C)(C)CC)c1, which outcome is on record?
Its outcome is “inactive”.

For ClC1(Cl)C2(Cl)C3(Cl)C4(Cl)C(Cl)(Cl)C5(Cl)C3(Cl)C1(Cl)C5(Cl)C24Cl (stereo not drawn), which outcome is on record?
The outcome was “inactive”.

With O=c1[nH]c(=O)[nH]c(=O)[nH]1 as the molecule, how does the outcome read?
Its outcome is “inactive”.

With CCCCCCCCc1ccc(O)cc1 as the molecule, how does the outcome read?
Its outcome is “inactive”.

With O=C1C2(Cl)C3(Cl)C4(Cl)C(Cl)(Cl)C5(Cl)C3(Cl)C1(Cl)C5(Cl)C24Cl (stereo not drawn) as the molecule, how does the AC50 read?
The AC50 was 24.1 µM (active).

For Cn1sc(Cl)cc1=O, which outcome is on record?
The outcome was “inactive”.

With CCC(=O)C(CC(C)N(C)C)(c1ccccc1)c1ccccc1 (stereo not drawn) as the molecule, how does the outcome read?
Its outcome is “inactive”.

With C[C@@H]1C[C@@H]([C@H](O)CC2CC(=O)NC(=O)C2)C(=O)[C@@H](C)C1 as the molecule, how does the outcome read?
Its outcome is “inactive”.

For C=CC(=O)OCCCCCC(C)C, which outcome is on record?
The outcome was “inactive”.
